# The whole screen tested about 580,000 compounds, of which about 6,100 (1.1%) were called active. Another 15% or so got no clear call; they are omitted. The sample as a whole holds a higher share of actives than the screen did. Values without a mark were called inactive. The call rests on the fitted dose curve; in most records, active means well fitted inhibition curve with a large enough effect; inconclusive means small, poorly fitted or top-dose-only effect, or another doubt; inactive means no such curve, though single readings can be large or run the other way.
# Biological target: Polyunsaturated fatty acid lipoxygenase ALOX12 (Homo sapiens) (UniProt P18054)
# Experiment: Primary qHTS assay for inhibitors of human arachidonate 12S-lipoxygenase (ALOX12): Round 2
# Conditions: purified 12hLO, xylenol orange hydroperoxide absorbance; series mostly up to 108 µM; activity change, negative = inhibition: at the top concentration
# Source text: Assay Provider: Theodore R. Holman Ph.D. University of California, Santa Cruz, California Human lipoxygenase 12hLO is a member of the closely related lipoxygenase family of enzymes which catalyze the site-specific oxidation of arachidonic acid to various hormone precursor molecules and as such is a candidate for drug development in a variety of disease areas, such as cancer and inflammation. Inhibition of 12hLO activity was screened by utilizing arachidonic acid as a substrate. The extent of hydroperoxide product formation was measured by a secondary chromogenic reaction in which xylenol orange (XO, Sigma-Aldrich, cat. number 39,818-7) reacts with the ferric ions produced from the reaction between the hydroperoxide and ferrous ions. The Fe (III)-XO complex is characterized with red-shifted absorbance at 560 nm. A purified preparation of human 12hLO was supplied by Dr. Holman laboratory, University of California, Santa Cruz.
# PROTOCOL TABLE SEQUENCE No. (e.g., 1, 2, 3, etc.); […] (e.g., Cells, Incubation, Reagent, etc.); VALUE; DESCRIPTION 1; Enzyme; 3 uL; 150 nM 12hLO enzyme solution dispensed in 1536-well Greiner black, clear bottom plates. 2; Compound; 23 nL; compounds and controls were added. 3; Incubate; 15 min; room temperature. 4; Substrate; 1 uL; 40 uM arachidonic acid (final concentration). 5; Incubate; 30 min; room temperature. 6; Reagent; 4 uL; Fe-XO solution was added to each well. 7; Incubation; 30 min; room temperature 8; Detector; absorbance; Read 1 at 405 nm absorbance using ViewLux (Perkin-Elmer) CCD imager. 9; Detector; absorbance; Read 2 at 573 nm absorbance using ViewLux (Perkin-Elmer) CCD imager. NOTES (numbers refer to sequence above) 1; 150 nM 12hLO (final concentration) in buffer solution (25 mM Hepes, 0.01% Triton X-100, pH 7.0) was dispensed in columns 1, 2, 5-48. Column 1 is neutral (100% activity). Buffer only was dispensed in columns 3 and 4 as no enzyme negative controls. The plates were covered with metal lids with gas-exchange holes. 2; Compounds were pin transferred via a Kalypsys Pin Tool (Wako USA) in column 5-48. Control compound was transferred in column 2, titration of nordihydroguaiaretic acid (NDGA, Sigma-Aldrich, N5023) with top concentration of 20 mM in DMSO then 1:3 dilution in duplicate. Dilution factor of 23 nL into 4 uL final assay volume. 3; Covered assay plates were incubated for 15 min at room temperature. 4; Substrate was added to start the reaction; 40 uM arachidonic acid (Sigma-Aldrich, St. Louis, MO) was dispensed throughout the plate. 6; Chromogenic detection reagent solution (divalent iron/xylenol orange, Fe-XO) was added to each well: 200 uM xylenol orange, 300 uM ferrous ammonium sulfate prepared freshly in 50 mM sulfuric acid. 8, 9; Two absorbance readouts were obtained at 405 nm and at 573 nm using a ViewLux high-throughput CCD plate imager (Perkin-Elmer). The 573 to 405 (Read 2 / Read 1) absorbance ratio was used to compute reaction progress.
# On the % scale 0 is the no-effect control and ±100 the full control effect; potency means the concentration at half of the fitted maximal effect.
# Chain of Polyunsaturated fatty acid lipoxygenase ALOX12 (Homo sapiens) (P18054 whole entry, looked up): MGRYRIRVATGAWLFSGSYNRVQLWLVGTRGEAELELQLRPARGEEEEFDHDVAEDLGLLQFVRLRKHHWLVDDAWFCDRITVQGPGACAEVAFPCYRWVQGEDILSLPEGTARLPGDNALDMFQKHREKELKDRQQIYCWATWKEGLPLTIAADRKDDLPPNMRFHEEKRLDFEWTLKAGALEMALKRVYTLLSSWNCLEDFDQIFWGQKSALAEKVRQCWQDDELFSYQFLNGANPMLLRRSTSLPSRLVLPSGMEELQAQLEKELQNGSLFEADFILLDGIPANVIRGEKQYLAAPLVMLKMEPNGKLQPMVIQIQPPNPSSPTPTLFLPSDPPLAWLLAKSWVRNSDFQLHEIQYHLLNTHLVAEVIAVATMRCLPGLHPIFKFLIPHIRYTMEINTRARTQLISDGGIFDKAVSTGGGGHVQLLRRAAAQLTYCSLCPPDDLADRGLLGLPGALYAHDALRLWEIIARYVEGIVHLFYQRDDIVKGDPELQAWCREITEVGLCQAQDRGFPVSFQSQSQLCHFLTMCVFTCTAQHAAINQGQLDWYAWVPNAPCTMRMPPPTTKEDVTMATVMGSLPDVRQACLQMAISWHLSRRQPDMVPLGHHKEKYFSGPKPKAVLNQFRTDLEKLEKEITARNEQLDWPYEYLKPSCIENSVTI
SMILES,"activity change, negative = inhibition",Potency
O=C(NCCCN1CCCC1=O)c1csc(N2CCN(c3ccccc3F)CC2)n1,-8.23%,–
CC(C)Oc1ccc(Cc2n[nH]c(=S)n2Cc2ccccc2)cc1Cl,-6.13%,–
COc1ccc(C2CC(=O)c3cnc4c(c3C2)c(=O)[nH]c(=O)n4CCC(C)C)cc1 (stereo not drawn),-3.93%,–
COc1ccc(OC)c(NC(=O)c2nc3ccccc3nc2N2CCCC2)c1,4.4%,–
CC(=O)c1ccccc1NCC(=O)NCC(F)(F)F,-15.2%,–
O=C(c1n[nH]c2c1CCCC2)N1CCC2(CC1)NC(=O)N(c1ccc(F)cc1)N2,–,1.41 µM (active)
CCCc1cc(=O)oc2c(C)c(OCC(=O)c3ccc(-c4ccccc4)cc3)ccc12,8.56%,–
CCCN(C1CCS(=O)(=O)C1)S(=O)(=O)c1ccc(OC)cc1 (stereo not drawn),11.7%,–
CC1(C)Cc2ccccc2-c2nnc(-c3cccc(O)c3)n21,0%,–
O=C(c1cccc(F)c1)N1CCC(O)(c2cccnc2)CC1,0%,–
COc1ccc(C(=O)NC[C@@H]2C=C(C)[C@H](Cc3nnc(-c4cncn4C)o3)C[C@H]2C(C)C)cc1,5.16%,–
CNC(=O)NC(=O)CSc1nnc(-c2ccc(F)cc2)n1CC1CCCO1 (stereo not drawn),-1.78%,–
CC(C)CNC(=S)NC(=O)c1ccc(Cl)cc1,–,8.91 µM (active)
Cn1c(-c2sccc2OCc2cccc(C(F)(F)F)c2)n[nH]c1=S,–,28.2 µM (active)
O=C(NCCc1cccnc1)c1cccc(Cl)c1Cl,5.55%,–
Cc1noc(C)c1-c1cc(NCc2cccnc2)ncn1,–,31.6 µM (active)
CC(C)Oc1c(Br)cc(Br)cc1/C=N/NC(N)=S,–,35.5 µM (active)
CCOc1cc2ccccc2cc1C(=O)N1CCN(CC(=O)Nc2cccc(F)c2)CC1,0.995%,–
Cc1cccc(NC(=O)CN2CC3CC(C2)[C@H]2CCCC(=O)N2C3)c1 (stereo partly drawn),15.5%,–
COc1cc(Cl)c(C)cc1NC(=O)[C@@H]1CCCN1C(=O)c1cccs1,0.484%,–
Cc1ccc(-n2ccc(C=O)c2)c(C)c1,9.12%,–
CC1(C)N=C(SCc2ccccc2Cl)c2ccccc2N1,-9.25%,–
O=C(Nc1nc(-c2ccncc2)cs1)C1COc2ccccc2O1 (stereo not drawn),–,14.1 µM (active)
O=S1(=O)CC/C(=N\Nc2ccc(F)cc2)c2ccsc21,–,31.6 µM (active)
C=CCOc1ccc(NC(=O)c2ccncc2)cc1,-6.7%,–
CC1(C)Cc2sc3c(=O)n(Cc4ccc(Cl)cc4Cl)cnc3c2CO1,-10.1%,–
Cc1ccccc1CN(C)C(C)c1nc(-c2cccs2)no1 (stereo not drawn),11%,–

SMILES,"activity change, negative = inhibition",Potency
CCNC(=O)C1CCCN1S(=O)(=O)c1ccc(Br)s1 (stereo not drawn),4.48%,–
CCCNC(=O)C1(C)CCCN(Cc2cccc(C(F)(F)F)c2)C1 (stereo not drawn),-21.5%,–
COc1ccc(C2CC(=O)NC(SCC(=O)Nc3c(C)cccc3C)=C2C#N)cc1OC (stereo not drawn),-3.6%,–
CC(C)(C)C(=O)N1CCC(c2nn(-c3ccc(F)cc3)c(=O)[nH]2)CC1,3.33% [at 176 µM],–
COC(=O)C1CCN(c2nc3ccccc3nc2C(C#N)C(=O)NC2CCCC2)CC1 (stereo not drawn),-2.98%,–
CCCc1c(C)nc(Nc2nc(C)c3ccc(C)cc3n2)[nH]c1=O,-5%,–
O=[N+]([O-])c1cc(Cl)cc(/C=N/NC(=S)Nc2cc(S(=O)(=O)N3CCOCC3)ccc2Cl)c1O,–,25.1 µM (active)
CC(C)N1C(=O)C2(CCCC2)C1C(=O)Nc1ccc2c(c1)N(C)CCC2 (stereo not drawn),71.1%,–
CCn1nc(C)c(CNC(=O)Nc2cc(Cl)ccc2OC)c1C,23.7%,–
N#Cc1ccc(-c2nc(C(=O)NC3CCCCCC3)no2)cc1,7.37%,–
N#Cc1ccccc1S(=O)(=O)N1CCN(Cc2c(O)ccc3ccccc23)CC1,–,11.2 µM (active)
O=C(NCCc1ccc(Cl)cc1)C1CCCN1C(=O)NCc1ccccc1 (stereo not drawn),0.671%,–
Oc1c(Br)cc(/C=N/NC(=S)NCC2CCCO2)cc1Br (stereo not drawn),6.06%,–
O=C(CCNc1c(-c2ccc(F)cc2)nc2cnccn12)Nc1ccc2c(c1)OCO2,-7.67%,–
CCC(C)Cn1c(O)cc2nn(-c3nc4ccccc4s3)c(=O)c-2c1C (stereo not drawn),–,31.6 µM (active)
Cc1ccc2cc(C(=O)NCc3cccnc3-n3cccn3)c(C)nc2c1,7.82%,–
Cc1csc(NC(=O)CCc2ncc(-c3ccc(Cl)cc3Cl)o2)n1,-11.5%,–
c1ccc2c(c1)C(=NC1CCCCC1)NC2=NC1CCCCC1,–,31.6 µM (active)
CC(C)CC(CC(C)C)=NNC(=O)COc1ccc(C#N)cc1,-15.3%,–
COc1ccc(CN2CCC3(Cc4ccccc4CNC3=O)C2)cc1OC (stereo not drawn),8.59% [at 6.33 µM],–
COc1cc(C2CC(=O)Nc3nc(-c4ccccc4)[nH]c(=O)c32)ccc1OCc1ccc(F)cc1 (stereo not drawn),5.03%,–
O=C1OC(C2CC2)c2cc3c(cc21)OCCO3 (stereo not drawn),0.0886%,–
N#CC1CCN(C(=O)c2nc(-c3ccc(Cl)cc3)c3ccccn23)CC1,-3.2%,–
COc1ccccc1Oc1coc2cc(OCc3ccc(Cl)cc3)ccc2c1=O,-11%,–
Cc1ccc(-c2c3c(nc4sc5c(c24)CCC5)-c2cc(F)ccc2S(=O)(=O)C3)cc1,5.98%,–
CCCCc1c(C)nc2c(C)cccc2c1SCC(=O)O,80.1%,–

# Reference: PubChem BioAssay AID1671190 (National Center for Advancing Translational Sciences (NCATS), 2021)
